Among the data in PubChem BioAssay (NCI) are growth values, retold here.

Some test systems named below: SK-MEL-2 melanoma; EKVX NSCLC; SN12C renal; UO-31 renal; TK-10 renal; ACHN renal; CAKI-1 renal; A498 renal; CCRF-CEM leukemia; MOLT-4 leukemia.
What all share (assay): NCI-60 one-dose screen, 48 h (100 = growth as untreated, 0 = no growth, -100 = all killed)
Common to all, as to conditions: 10 µM unless noted

The panel holds about 83,000 compounds, 20% with a hit somewhere; the sample as a whole holds those more often.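 Note: values are percent growth. 100 is the growth of untreated cells, values between 100 and 0 indicate rising inhibition; between -100 and 0 indicates cell death.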 Unmarked numbers belong to inactive results. Calls of active or inactive are those of the source. Rule for the calls: active = growth percent below 10; inactive = the rest.

With `O=C(NC1=CC(=O)c2ccccc2C1=O)c1ccccc1`, the growth is 0.417% (active) in the assay with SK-MEL-2 melanoma; 9.48% (active) with EKVX NSCLC; 29.2% in the assay on SN12C renal; -47.5% (active) in the assay with UO-31 renal; 53.3% in the assay on TK-10 renal; 2.6% (active) in the assay with ACHN renal. Also, the growth in the assay with CAKI-1 renal is 29.6%; with A498 renal, 53.3%; with CCRF-CEM leukemia it was 8.93% (active); in the assay on MOLT-4 leukemia, -16.9% (active).

For `Nc1ccc(Cl)cn1`, the growth in the assay on SK-MEL-2 melanoma is 107%; in the assay on EKVX NSCLC, 97.4%; in the assay with SN12C renal, 107%; in the assay on UO-31 renal, 86.7%; in the assay with TK-10 renal, 106%; in the assay on ACHN renal, 109%. Besides, the growth in the assay with CAKI-1 renal is 90.5%; in the assay with A498 renal, 96.4%; in the assay on CCRF-CEM leukemia, 107%.

Take `COc1c(N)c2c(c([N+](=O)[O-])c1OC)C(=O)OC2`: the growth in the assay with SK-MEL-2 melanoma is 102%; in the assay with EKVX NSCLC it was 111%; in the assay on SN12C renal, 93.5%; in the assay on UO-31 renal, 83.4%; in the assay on TK-10 renal, 103%; with ACHN renal it was 117%. In addition, the growth was 115% in the assay with CAKI-1 renal, 104% in the assay with A498 renal and 96.2% in the assay with CCRF-CEM leukemia.

For `CN(C)c1ccc(C(=O)c2ccc(N(C)C)c(N)c2)cc1N`, the growth in the assay on SK-MEL-2 melanoma is 61.6%; in the assay with EKVX NSCLC, 50.9%; with SN12C renal, 49.7%; in the assay with UO-31 renal it was 64.9%; in the assay with TK-10 renal, 67.3%; in the assay on ACHN renal, 50.5%. Moreover, the growth in the assay on CAKI-1 renal is 41%; in the assay on A498 renal, 25%; in the assay with CCRF-CEM leukemia, 36.4%.

For the molecule `Cc1cc(C)nc(NC(N)=NCCc2ccccc2)n1`, the growth with SK-MEL-2 melanoma was 38.4%; in the assay on EKVX NSCLC it was 59.7%; in the assay with SN12C renal, 45.1%; in the assay with UO-31 renal it was 69.2%; in the assay with TK-10 renal it was 75.6%; with ACHN renal it was 46.9%. Besides, the growth in the assay with CAKI-1 renal is 93.6%; in the assay on A498 renal it was 86.9%; in the assay on CCRF-CEM leukemia, 45.3%; with MOLT-4 leukemia it was 47.7%.

Turning to `CC(=O)OC(C)COc1ccc(-c2ccccc2)cc1` (stereo unspecified), the growth with SK-MEL-2 melanoma was 95%; in the assay with EKVX NSCLC, 101%; in the assay with SN12C renal, 104%; with UO-31 renal, 106%; in the assay on TK-10 renal, 80.7%; in the assay on ACHN renal it was 101%. Further, the results for the growth with CAKI-1 renal, in the assay on A498 renal and with CCRF-CEM leukemia were 94.7%, 92.7% and 99.6%, respectively.

Regarding `COc1cc(/C=C/c2cc(/C=C/c3ccc(O)c(OC)c3)n(-c3ccccc3)c(=O)n2)ccc1O`, the growth in the assay with SK-MEL-2 melanoma is 79.5%; in the assay with EKVX NSCLC it was 71.4%; in the assay on SN12C renal, 71.4%; in the assay on UO-31 renal, 58.6%; with TK-10 renal, 113%; in the assay with ACHN renal it was 81.1%. Besides, the growth in the assay on CAKI-1 renal is 83.7%; with A498 renal, 108%; with CCRF-CEM leukemia it was 28.5%.

With `COC(=O)[C@]12CC[C@@H](C)[C@H](C)[C@@H]1C1=CC[C@@H]3[C@@](C)(CC#N)C4=C(C[C@@]3(C)[C@]1(C)CC2)OC[C@]4(C)C=O`, the growth was -40.2% (active) with SK-MEL-2 melanoma; -11.8% (active) in the assay with EKVX NSCLC; 1.64% (active) in the assay with SN12C renal; 6.25% (active) in the assay on UO-31 renal; 3.82% (active) in the assay on TK-10 renal; 7.19% (active) in the assay with ACHN renal. Also, the values for the growth in the assay on CAKI-1 renal, with A498 renal and in the assay on CCRF-CEM leukemia were 9.24% (active), -91.7% (active) and 1.66% (active), respectively.

For `COC(=O)[C@]12CC[C@@H](C)[C@H](C)[C@@H]1C1=CC[C@@H]3[C@@]4(C)C[C@@H](OC(C)=O)[C@H](O)[C@@](C)(CO)[C@@H]4[C@H](O)C[C@@]3(C)[C@]1(C)CC2`, the growth with SK-MEL-2 melanoma is -84.2% (active); in the assay with EKVX NSCLC, -91.8% (active); with SN12C renal, -78.3% (active); in the assay on UO-31 renal, -74.1% (active); in the assay with TK-10 renal it was -96.9% (active); in the assay with ACHN renal, -88.3% (active). The growth in the assay on CAKI-1 renal was -85.6% (active); in the assay on A498 renal it was -95.9% (active); with CCRF-CEM leukemia, -68% (active).

As to `C=C(C)[C@@H]1CC[C@]2(C(=O)NNC(=O)c3cccnc3)CC[C@]3(C)[C@H](CC[C@@H]4[C@@]5(C)CCCNC(C)(C)[C@@H]5CC[C@]43C)[C@@H]12`, the growth in the assay with SK-MEL-2 melanoma is 100%; in the assay on EKVX NSCLC, 94.3%; with SN12C renal, 83.7%; with UO-31 renal, 64%; in the assay with TK-10 renal, 158%; with ACHN renal, 98.1%. The values for the growth with CAKI-1 renal, in the assay on A498 renal and in the assay on CCRF-CEM leukemia were 76%, 88.1% and 65.6%, respectively.

For the molecule `CN(C)CCCCC(C(=O)CBr)(c1ccccc1)c1ccccc1`, the growth is 53.8% in the assay with SK-MEL-2 melanoma; 48.8% in the assay with EKVX NSCLC; 20.8% with SN12C renal; -56.1% (active) in the assay with UO-31 renal; -47.6% (active) in the assay on TK-10 renal; -65.4% (active) with ACHN renal. Moreover, the figures for the growth with CAKI-1 renal, with A498 renal and in the assay on CCRF-CEM leukemia were -23.5% (active), 40.2% and 5.74% (active), respectively.

`COc1cccc(-c2nn(-c3ccccc3)cc2-c2ccnc(NCCCNS(=O)(=O)c3ccc(Cl)cc3)c2)c1`: the growth in the assay with SK-MEL-2 melanoma was 47.1%; in the assay with EKVX NSCLC it was 64%; in the assay on SN12C renal it was 49.3%; with UO-31 renal, 22%; in the assay on TK-10 renal, 52.3%; in the assay with ACHN renal, 38.6%. Moreover, the growth in the assay with CAKI-1 renal is 49.1%; in the assay on A498 renal it was 42.3%; in the assay on CCRF-CEM leukemia, 21.4%; with MOLT-4 leukemia it was 14.8%.

Take `O=C1/C(=C\C(Cl)=C/c2ccc([N+](=O)[O-])cc2)SC(=S)N1CCc1ccc(O)cc1`: the growth was 0.0993% (active) with SK-MEL-2 melanoma; -43% (active) in the assay with EKVX NSCLC; -9.23% (active) in the assay on SN12C renal; -91.4% (active) in the assay on UO-31 renal; -32.7% (active) in the assay on TK-10 renal; -89.4% (active) in the assay on ACHN renal. Also, the growth with CAKI-1 renal is -70.5% (active); in the assay on A498 renal, -27.5% (active); in the assay on CCRF-CEM leukemia, 8.16% (active); with MOLT-4 leukemia it was 7.65% (active).

With `C=C(C)[C@@H]1CC[C@]2(C=NCCCNCCCCNCCCN)CC[C@]3(C)[C@H](CC[C@@H]4[C@@]5(C)CCCNC(C)(C)[C@@H]5CC[C@]43C)[C@@H]12`, the growth in the assay with SK-MEL-2 melanoma was 132%; with EKVX NSCLC it was 102%; in the assay with SN12C renal it was 91.1%; with UO-31 renal, 92.1%; in the assay on TK-10 renal, 120%; in the assay with ACHN renal, 105%. The growth in the assay with CAKI-1 renal was 80.6%; in the assay with A498 renal it was 95.6%; in the assay with CCRF-CEM leukemia, 94.4%; with MOLT-4 leukemia it was 93.4%.
